The entries come from a sample that favours hits as a whole.
12-LOX inh – inhibitors of human 12S-lipoxygenase ALOX12. P18054. purified 12hLO, xylenol orange hydroperoxide absorbance. Potency, µM (top dose mostly 108 µM), usual class: inhibitors. 580,000 compounds, 1.1% hits
Target sequence (P18054 whole entry, looked up): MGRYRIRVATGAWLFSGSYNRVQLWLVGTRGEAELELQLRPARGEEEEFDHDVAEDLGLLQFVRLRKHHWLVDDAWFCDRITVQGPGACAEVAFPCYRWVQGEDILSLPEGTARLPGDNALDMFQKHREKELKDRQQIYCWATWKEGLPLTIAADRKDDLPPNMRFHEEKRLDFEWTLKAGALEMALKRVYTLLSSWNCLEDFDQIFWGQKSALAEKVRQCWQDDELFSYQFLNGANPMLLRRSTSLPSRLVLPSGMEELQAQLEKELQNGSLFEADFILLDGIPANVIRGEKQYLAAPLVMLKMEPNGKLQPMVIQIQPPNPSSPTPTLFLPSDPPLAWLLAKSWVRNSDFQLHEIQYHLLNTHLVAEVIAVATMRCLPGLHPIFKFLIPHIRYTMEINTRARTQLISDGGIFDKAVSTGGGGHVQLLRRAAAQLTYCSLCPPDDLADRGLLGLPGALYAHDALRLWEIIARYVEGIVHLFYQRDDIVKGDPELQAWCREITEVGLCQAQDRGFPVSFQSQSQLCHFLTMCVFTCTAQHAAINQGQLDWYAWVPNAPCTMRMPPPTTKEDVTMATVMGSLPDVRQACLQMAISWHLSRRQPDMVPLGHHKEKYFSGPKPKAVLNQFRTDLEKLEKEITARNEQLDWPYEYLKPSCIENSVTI
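Purified human 12hLO (150 nM final) in 25 mM Hepes, 0.01% Triton X-100, pH 7.0 was preincubated 15 min at room temperature with compound. Then 40 uM arachidonic acid was added, 30 min. Hydroperoxide was read by Fe-XO absorbance ratio 573/405 nm.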
DT40 TDP1 CPT – growth inhibition of DT40 Tdp1-/-;hTDP1 cells with camptothecin (screen for TDP1 inhibitors). chicken DT40 Tdp1-/-;hTDP1 cells + 20 nM CPT, ATP luminescence, 48 h. 420,000 compounds, 12% hits. Potency, µM (titrated, usually from 46.2 µM), hits mostly inhibitors; note: nearly all actives have a fitted effect of over 55% in size
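Chicken DT40 Tdp1-/- cells stably complemented with human TDP1 were seeded at 400 cells/well in medium containing 20 nM camptothecin, exposed to pin-transferred compounds, and grown at 37 °C for at least 48 hr. Viability was read as ATP luminescence.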
IL1B secr inh – blocks inflammasome-driven IL-1 beta release | THP-1 LPS/ATP IL-1B secretion, AlphaLISA, 16 h; stronger effect = lower value | activity change, % at 57.5 µM | 360,000 compounds, 4.7% hits | AID 743279; in the data active = activity change below about -50%; inconclusive = mostly about -30% to -49%
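THP-1 cells pretreated 1 hr with compounds (up to 57.5 uM final), then stimulated with LPS (250 ng/mL final) plus ATP (1.25 mM final); secreted IL-1B measured by AlphaLISA after 16 hr, decreased signal indicating inhibition.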
HT1080NT lethal – kills 2HG-producing HT-1080-NT fibrosarcoma cells; HT-1080-NT fibrosarcoma viability, CellTiter-Glo ATP luminescence, 48 h; Potency, µM (titrated, usually from 46.1 µM), most hits filed as cytotoxic; 360,000 compounds, 1.6% hits; AID 686970;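 note: NT is the 2HG producing partner of a matched IDH1 knockdown line; nearly all actives have a fitted effect of over 55% in size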
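750 cells/well, RPMI + 5% FBS; 2 h settle, compound pin-transfer, 48 h at 37 degrees C. CellTiter-Glo 10 min RT, luminescence. Normalized to DMSO and media-only wells.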
HT1080 IDH1KD tx – kills HT-1080 cells with IDH1 knockdown; Potency, µM (series often up to 46.1 µM), most hits filed as cytotoxic; HT-1080 IDH1 knockdown viability, ATP luminescence, 48 h; AID 686971; 360,000 compounds, 2% hits
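Luminescent ATP read-out (CellTiter-Glo, 10 min at room temperature) after 48 h compound exposure at 37 °C gave viability of IDH1-knockdown HT-1080 cells. Activity was normalised to DMSO and cell-free wells, then fitted as concentration-response curves.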
TDP1 cell noCPT – qHTS for Inhibitors of human tyrosyl-DNA phosphodiesterase 1 (TDP1): qHTS in cells in absence of CPT; DT40 Tdp1-/- hTDP1 cells, no CPT, ATP luminescence, 48 h; Potency, µM (top dose mostly 46.2 µM), usual class: inhibitors; 420,000 compounds, 15% hits; note: nearly all actives have a fitted effect of over 55% in size
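Seeded 400 DT40-hTDP1 cells/well (vehicle DMSO, no 20 nM CPT); pinned compounds; ≥48 hr at 37 °C; CellTiter-Glo luminescence as viability measure.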
Numbers stand for hits; – = inactive; ? = inconclusive; · = not tested or not shown; [ ] = another dose, or the depositor's remark. Unless noted, calls come from the whole dose curve; as a rule, active = well fitted curve in the direction sought with a large enough effect; inconclusive = small, poorly fitted or top-dose-only effect, or another doubt; inactive = no such curve, though single readings can be large; an effect the other way counts as inactive or inconclusive.

SMILES	12-LOX inh	DT40 TDP1 CPT	IL1B secr inh	HT1080NT lethal	HT1080 IDH1KD tx	TDP1 cell noCPT
COc1ccc(C(=O)N2CCC3(CC2)NC(=O)N(c2ccccc2Cl)N3)cc1F	1.3µM	·	·	·	·	·
CSc1nc(Nc2ccc(C)cc2C)cc(-c2ccccc2)n1	–	16µM	·	·	·	16µM
Cc1ccc(C(C)C)c(OCCCn2ccnc2C)c1	?	16.4µM	–	–	–	29.1µM
Cc1ccc(-n2ncc3c2CC(C)(C)CC3NC(=O)c2ccccn2)cc1 (stereo unspecified)	–	?	-81.0	?	?	?
CCOC(=O)c1ccc(NC(=O)CN2C(=O)NC3(CCCCCCC3)C2=O)cc1	–	15µM	–	?	?	?
CCN1C(=O)C2CC3(CCN(C(=O)CCc4c[nH]c5ccccc45)CC3)CN2C1=O (stereo unspecified)	–	·	·	·	·	·
CC(=O)Nc1cc(C(=O)NCc2ccc(C)cc2)ccc1S(=O)(=O)c1ccc(Cl)cc1	–	?	·	·	·	16.4µM
CCOC(=O)c1cnc2ccc(OC)cc2c1Nc1cccc(C(C)=O)c1	–	16µM	·	·	·	21µM
COc1cccc(-c2nc3c([nH]2)CN(C(C)C(=O)NC2CCCCC2)CC3)c1 (stereo unspecified)	–	·	·	·	·	·
O=C(C1CCCCC1)N1CCN=C1SCc1cccnc1	–	–	–	–	–	–
O=C(CSc1nc2ccccc2c(=O)n1CC1CCCO1)Nc1ccc2[nH]c(=O)[nH]c2c1 (stereo unspecified)	–	·	·	·	·	·
O=C(CCc1c[nH]c2ccccc12)Nc1ccc(F)cc1F	–	·	·	·	·	·
CC(C(=O)Nc1ccccc1OC(F)F)N(C)CC(=O)Nc1ccc(F)cc1 (stereo unspecified)	–	·	·	·	·	·
CN1C(=O)/C(=C\c2ccccc2OCc2ccccc2)SC1=S	–	–	–	–	–	–
CC(Nc1nc(-c2ccccc2O)nc2ccccc12)c1ccccc1 (stereo unspecified)	–	?	–	?	?	?
CC(=O)NC(c1cc(Cl)c2ccccc2c1O)C(C)C (stereo unspecified)	–	·	·	·	·	·
Cc1[nH]n(C(N)=S)c(=O)c1N=Nc1cc(-c2ccc(Br)cc2)[nH]n1	?	3.3µM	–	–	–	2.9µM
COc1ccc(OC(=O)c2ccc(OC)c(Br)c2)cc1	–	·	·	·	·	·
C=CCNC(=S)N/N=C1/CCC=C1CCCCC	35µM	·	·	·	·	·
Nc1ncc(-c2nnnn2-c2ccc(Cl)cc2)c(-c2ccc(Cl)cc2)n1	–	4.6µM	–	6.5µM	7.3µM	5.8µM
O=C(Oc1c(CN2CCOCC2)cc(Cl)c2cccnc12)c1ccccc1Br	–	4.6µM	–	?	?	4.6µM
Cn1c(=S)c2[nH]c(SCCN3CCCC3)nc2n(C)c1=O	–	?	–	–	–	23µM
CCOC(=O)c1cnc2ccc(OC)cc2c1NCCc1ccccc1	?	?	·	·	·	10µM
COC(=O)[C@]1(Cc2ccccc2)N[C@H](c2ccc(-c3ccc(F)cc3)cc2)[C@@H]2C(=O)N(C)C(=O)[C@@H]21	–	18µM	?	–	–	16µM
Cc1ccc(N2C(=O)c3cccc4c(N)ccc(c34)C2=O)c2cccnc12	–	0.0082µM	–	0.021µM	0.0073µM	0.021µM
SMILES	12-LOX inh	DT40 TDP1 CPT	IL1B secr inh	HT1080NT lethal	HT1080 IDH1KD tx	TDP1 cell noCPT
O=C1S/C(=C\c2ccc(Cl)cc2)C(=O)N1CCn1cnnn1	–	–	-62	–	–	?
CCCCOc1ccc(CNn2c(C)nc3ccccc3c2=O)cc1	–	?	–	–	–	23µM
Cc1onc(-c2c(F)cccc2Cl)c1C(=O)Nc1sc2c(c1C(N)=O)CCC2	?	11.2µM	?	11.2µM	14.1µM	11.2µM
N#CC1=C(N)OC2=C(C(=O)CCC2)C1c1cccc2ccccc12 (stereo unspecified)	–	·	·	·	·	·
Cc1nc(-c2ccc(NC(=O)c3ccccc3)cc2)cs1	–	18.4µM	–	?	?	?
CC(C)Cc1nn2c(=O)cc(COC(=O)c3ccccc3NC(=O)c3cccs3)nc2s1	–	–	·	·	·	?
NC(=O)C1CCN(Cc2cccc(C(F)(F)F)c2)CC1	–	·	·	·	·	·
CC(=O)Nc1cccc(-c2ccnc3c2CC(C)(C(=O)Nc2cccc(C(F)(F)F)c2)O3)c1 (stereo unspecified)	–	13µM	–	?	?	16µM
CCOC(=O)c1ccc(NC(=O)Cn2cc(C(=O)c3ccc(Cl)cc3)c(=O)c3ccc(C)nc32)cc1	–	4.61µM	·	·	·	3.26µM
O=C(c1ccc(F)c(F)c1)N1CCC(n2cc(-c3nc(-c4ccccc4)no3)nn2)CC1	–	·	·	·	·	·
COc1cccc(CNc2ccc(S(=O)(=O)N3CCCC3)cn2)c1	–	?	–	–	–	?
Cc1cccc(OCCc2noc(C3CCN(C(=O)NC(C)(C)C)C3)n2)c1 (stereo unspecified)	–	·	·	·	·	·
COC(=O)c1ccccc1NC(=S)NC(=O)c1cccc2ccccc12	31.6µM	16.4µM	–	–	–	?
COc1ccc2c(c1)c1c(c(=O)n(-c3ccc(C)cc3)c(=O)n1CC(=O)NCc1ccc(C)cc1)n2C	–	7.3µM	·	·	·	6.5µM
Cn1c(=O)[nH]c(=O)c2c1nc(N1CCN(CC(N)=O)CC1)n2Cc1ccc(Cl)cc1	–	·	·	·	·	·
Cc1cc(C)cc(C(=O)Nc2nc3ccccc3[nH]2)c1	–	?	–	–	–	23µM
Cc1ccc(C(C)C)c(OCc2nnc(SCC(=O)Nc3ncc(C)s3)n2C)c1	–	18µM	–	–	–[9.24 µM]	?
Cc1[nH]n(C(N)=S)c(=O)c1N=Nc1ccc2ccccc2c1	?	?	–	–	–	?
Cc1ccc(NC(=O)CS(=O)(=O)c2nc(-c3ccc(C)cc3)cn2-c2ccc(C)cc2)cc1	–	21µM	·	·	·	15µM
Cc1ccc(C(=O)Nc2cccc(C(=O)N/N=C/c3ccc(O)cc3)c2)cc1	–	–	–	–	–	–
CCc1cc(NCCNC(=O)c2ccccc2Cl)n2nccc2n1	–	·	·	·	·	·
